TGFb inhibitor: qHTS for Inhibitors of TGF-b; HepG2 CAGA-GFP TGF-b/SMAD3 reporter, GFP fluorescence, 18 h; TGF-beta stimulated, 500 pg/mL final; Potency, µM (titrated, usually from 46.1 µM), actives largely listed as inhibitors; hit rate 1.2% among 410,000; AID 588855, 2011; further: nearly all actives have a fitted effect of over 65% in size
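HEPG2 CAGA-GFP reporter cells (1000/well, DMEM with 1% FBS) received compounds, then recombinant TGF-beta at 500 pg/mL final for 18 hours at 37 degrees C. Per-cell GFP summed per well was normalised to unstimulated and stimulated DMSO controls before curve fitting.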
DT40 TDP1 no CPT: qHTS for Inhibitors of human tyrosyl-DNA phosphodiesterase 1 (TDP1): qHTS in cells in absence of CPT; AID 686978, 2013; hit rate 15% among 420,000; Potency, µM (titrated, usually from 46.2 µM), actives largely listed as inhibitors; DT40 Tdp1-/- hTDP1 cells, no CPT, ATP luminescence, 48 h; further: nearly all actives have a fitted effect of over 55% in size
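Cells were dispensed at 400 per well, compounds added by pin tool, plates incubated ≥48 hr at 37 °C, then CellTiter-Glo added for 30 min at room temperature before luminescence reading. Line: DT40 Tdp1-/- complemented with hTDP1; camptothecin omitted.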
ASM inhibitor: Inhibitors of Secretory Acid Sphingomyelinase (S-ASM): qHTS; placental ASM, HMU-PC fluorogenic substrate, 60 min; Potency, µM (highest dose often 57.5 µM), actives largely listed as inhibitors; hit rate 0.006% among 340,000
Target sequence (P17405 47-631 limits assumed): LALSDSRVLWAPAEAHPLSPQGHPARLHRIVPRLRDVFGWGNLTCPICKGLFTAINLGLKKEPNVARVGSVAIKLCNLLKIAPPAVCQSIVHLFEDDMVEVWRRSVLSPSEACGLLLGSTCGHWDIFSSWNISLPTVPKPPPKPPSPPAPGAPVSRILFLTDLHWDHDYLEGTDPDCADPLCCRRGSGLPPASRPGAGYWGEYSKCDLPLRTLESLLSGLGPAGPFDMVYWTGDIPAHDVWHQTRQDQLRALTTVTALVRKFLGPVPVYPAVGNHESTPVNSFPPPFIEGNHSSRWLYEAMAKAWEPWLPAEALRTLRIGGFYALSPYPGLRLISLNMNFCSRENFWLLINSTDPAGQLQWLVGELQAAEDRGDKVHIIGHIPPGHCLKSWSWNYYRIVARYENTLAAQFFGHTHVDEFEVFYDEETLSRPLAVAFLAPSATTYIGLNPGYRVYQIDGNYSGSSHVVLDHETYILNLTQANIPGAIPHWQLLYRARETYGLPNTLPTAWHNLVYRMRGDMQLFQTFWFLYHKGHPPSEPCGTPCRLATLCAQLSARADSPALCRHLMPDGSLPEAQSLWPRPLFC
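Human placenta-derived ASM enzyme was preincubated with compound for 10 minutes at room temperature, then given fluorogenic substrate HMU-PC0 (9 uM final) for 60 minutes at 37 °C; a pH 10 stop preceded fluorescence reading at Ex 386/Em 447 nm.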
IL1B secr inh: qHTS for Inhibitors of Inflammasome Signaling: IL-1-beta AlphaLISA Primary Screen; hit rate 4.7% among 360,000; activity change, % at 57.5 µM; THP-1 LPS/ATP IL-1B secretion, AlphaLISA, 16 h; active compounds read low; AID 743279, 2014; in the data active means activity change below about -50%; inconclusive means mostly about -30% to -49%
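Secreted IL-1B measured by AlphaLISA bead assay after 16 h compound exposure of THP-1 cells; compounds (final up to 57.5 uM) added 1 h before LPS (250 ng/mL) and ATP (1.25 mM) stimulation; lower signal means less secretion.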
TDP1 cell CPT: qHTS for Inhibitors of human tyrosyl-DNA phosphodiesterase 1 (TDP1): qHTS in cells in presence of CPT. Potency, µM (highest dose often 46.2 µM), most hits filed as inhibitors. chicken DT40 Tdp1-/-;hTDP1 cells + 20 nM CPT, ATP luminescence, 48 h. hit rate 12% among 420,000; further: nearly all actives have a fitted effect of over 55% in size
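Cell growth measured by CellTiter-Glo luminescence after a minimum 48 h, 37 C compound exposure with 20 nM CPT in Tdp1-knockout DT40 cells stably expressing hTDP1, seeded 400/well; qHTS titration format.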
HepG2 tox: qHTS for Inhibitors of TGF-b: Cytotox Counterscreen; HepG2 CAGA-GFP viability, ATP luminescence, 18 h; AID 588856, 2011; hit rate 0.76% among 410,000; Potency, µM (top dose mostly 46.1 µM), hits mostly cytotoxic
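CellTiter-Glo luminescence gave cytotoxicity after 18 hours at 37 degrees C. The cells were HepG2 CAGA-GFP in 1% FBS DMEM, stimulated with 500 pg/mL TGF-beta after compound addition. %Activity was normalised to no-cell wells (complete cell-killing) and DMSO (no toxicity), and curves were fitted and classified.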
A number is an active result. The list is not random: actives were taken first. Their share in the collection is about 19%. Unless noted, the call rests on the fitted dose curve; in most records, active means well fitted curve in the direction sought with a large enough effect; inconclusive means small, poorly fitted or top-dose-only effect, or another doubt; inactive means no such curve, though single readings can be large; an effect the other way counts as inactive or inconclusive.

For CC1CCC(NC(=O)C2CCN(c3c4c(nc5ncnn35)CCC4)CC2)CC1 (stereo not drawn) the results were TGFb inhibitor inactive, DT40 TDP1 no CPT 16µM, ASM inhibitor inactive, IL1B secr inh inactive, TDP1 cell CPT inconclusive and HepG2 tox inactive.
For CN(C)CCNC(=S)Nc1ccccc1C(C)(C)C the results were TGFb inhibitor inconclusive, DT40 TDP1 no CPT inactive, ASM inhibitor inactive, IL1B secr inh inactive, TDP1 cell CPT inactive and HepG2 tox inactive.
O=C(CN1CCN(S(=O)(=O)c2ccccc2)CC1)Nc1cccc(C(F)(F)F)c1 was read as TGFb inhibitor inactive, DT40 TDP1 no CPT inconclusive, ASM inhibitor inactive, IL1B secr inh inactive, TDP1 cell CPT 16µM and HepG2 tox inactive.
For COc1ccccc1-c1noc(-c2ccccc2C(=O)NCC2CCCO2)n1 (stereo not drawn) the results were TGFb inhibitor inactive, DT40 TDP1 no CPT inactive, ASM inhibitor inactive, IL1B secr inh inactive, TDP1 cell CPT inactive and HepG2 tox inactive.
For Oc1ccc(/C(Cc2ccccn2)=N\Nc2ccccc2)c(O)c1 the results were TGFb inhibitor inconclusive, DT40 TDP1 no CPT inconclusive, ASM inhibitor inactive, IL1B secr inh -180, TDP1 cell CPT inconclusive and HepG2 tox inactive.
CN(C)c1ccc(CNC(=O)c2cnc3sc(N4CCCC4)nn3c2=O)cc1 was read as TGFb inhibitor inactive, DT40 TDP1 no CPT inactive, TDP1 cell CPT inactive and HepG2 tox inactive.
`C#CCN1C(=O)C(O)(CC(=O)c2cccc(OC)c2)c2ccccc21` (stereo not drawn) gave TGFb inhibitor inactive, DT40 TDP1 no CPT 4.6µM, ASM inhibitor inactive, IL1B secr inh inactive, TDP1 cell CPT 5.8µM and HepG2 tox inactive.
`CCC1CCCCN1CCCNC(=O)C1CCC(CNS(=O)(=O)c2c(C)cc(C)cc2C)CC1` (stereo not drawn) gave TGFb inhibitor inactive, DT40 TDP1 no CPT inconclusive, ASM inhibitor inactive, IL1B secr inh inactive, TDP1 cell CPT 29.1µM and HepG2 tox inactive.
`O=C(NC(c1cccnc1)C(F)(F)F)c1cc(COc2ccc3c(c2)CCCC3)on1` (stereo not drawn) gave TGFb inhibitor 11µM, DT40 TDP1 no CPT 2.6µM, ASM inhibitor inactive, IL1B secr inh inconclusive, TDP1 cell CPT 4.1µM and HepG2 tox inactive.
For Cc1ccc(-c2nc3ccccc3o2)cc1NC(=S)NC(=O)c1cc2ccccc2o1 the results were TGFb inhibitor inactive, DT40 TDP1 no CPT 15µM, ASM inhibitor inactive, IL1B secr inh inactive, TDP1 cell CPT 15µM and HepG2 tox inactive.
Cc1cccc(C(=O)NNc2ncnc3c2cnn3C)c1 was read as TGFb inhibitor inconclusive, DT40 TDP1 no CPT inactive, ASM inhibitor inactive, IL1B secr inh inactive, TDP1 cell CPT inactive and HepG2 tox inactive.
For COc1ccccc1NC(=O)C(C)Nc1ccc(C)c(Cl)c1 (stereo not drawn) the results were TGFb inhibitor inactive, DT40 TDP1 no CPT inconclusive, ASM inhibitor inactive, IL1B secr inh inactive, TDP1 cell CPT inactive and HepG2 tox inactive.
Screening CCOC(=O)N1CCC(Nc2c(OCC)c(=O)c2=O)CC1 returned TGFb inhibitor inactive, DT40 TDP1 no CPT inactive, ASM inhibitor inactive, IL1B secr inh inactive, TDP1 cell CPT inactive and HepG2 tox inactive.
Screening CC(C)c1ccc(S(=O)(=O)Nc2cc3c(cc2NCc2ccccc2)n(C)c(=O)n3C)cc1 returned TGFb inhibitor inconclusive, DT40 TDP1 no CPT inconclusive, TDP1 cell CPT inconclusive and HepG2 tox inactive.
CC1(C)OC2C(CO)OC(n3cnc4c(=S)nc(N)[nH]c43)C2O1 (stereo not drawn) was read as TGFb inhibitor inconclusive, DT40 TDP1 no CPT 15µM, IL1B secr inh inactive, TDP1 cell CPT 12µM and HepG2 tox inactive.
Screening Cc1ccc(CNC(=O)C2CCC(=O)N(CCc3ccccn3)C2)s1 (stereo not drawn) returned TGFb inhibitor inactive, DT40 TDP1 no CPT inactive, IL1B secr inh inactive, TDP1 cell CPT inactive and HepG2 tox inactive.
Cc1ccccc1-n1c(C)nnc1SCC(=O)NCC1CCCO1 (stereo not drawn) was read as TGFb inhibitor inactive, DT40 TDP1 no CPT inactive, ASM inhibitor inactive, IL1B secr inh inactive, TDP1 cell CPT inactive and HepG2 tox inactive.
